This note sets out measurements from publication PMC7862700, “An all-to-all approach to the identification of sequence-specific readers for epigenetic DNA modifications on cytosine”.

What all share (assay): DAPPL (digital affinity profiling via proximity ligation, sequencing); 10 mM Tris-HCl pH 7.5, 50 mM NaCl, 1 mM DTT, 4% glycerol, room temperature, 30 min; GST-TFs on glutathione beads, 16-mer random dsDNA library, 0.1% formaldehyde crosslink after washing; high values mean tight binding
One experiment addresses T1, FEV (Homo sapiens, UniProt Q99581 1-238).
T1 sequence: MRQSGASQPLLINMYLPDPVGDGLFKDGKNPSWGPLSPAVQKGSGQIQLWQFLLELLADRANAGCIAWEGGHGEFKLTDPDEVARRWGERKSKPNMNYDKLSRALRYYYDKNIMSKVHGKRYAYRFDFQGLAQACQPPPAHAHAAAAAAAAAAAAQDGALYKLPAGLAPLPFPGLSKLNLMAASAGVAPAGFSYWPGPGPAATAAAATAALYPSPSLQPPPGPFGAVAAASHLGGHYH
To be noted: protein: recombinant; tags: N-terminal GST; dsDNA, one strand shown. Put shortly: (§1)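 Binding signal is defined as a hexamer's read frequency for one factor over its frequency for the tag-only sample. To obtain reads, GST-fused human transcription factors were expressed in yeast, captured on glutathione beads, barcoded with DNA and pooled with that sample. Pools met 200 nmole of a 16-mer random double-stranded DNA library in Tris/NaCl/DTT/glycerol buffer for 30 min at room temperature before washing, 0.1% formaldehyde crosslinking, proximity ligation (BsaI/T4 ligase, 1 h, 37 °C), PCR and Illumina NextSeq500 sequencing.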

For another experiment, the target named is ETV5 (Homo sapiens, UniProt P41161 1-510). To be noted: protein: recombinant; tags: N-terminal GST; dsDNA, one strand shown. Put shortly: as §1
Chain of ETV5 (P41161 whole entry): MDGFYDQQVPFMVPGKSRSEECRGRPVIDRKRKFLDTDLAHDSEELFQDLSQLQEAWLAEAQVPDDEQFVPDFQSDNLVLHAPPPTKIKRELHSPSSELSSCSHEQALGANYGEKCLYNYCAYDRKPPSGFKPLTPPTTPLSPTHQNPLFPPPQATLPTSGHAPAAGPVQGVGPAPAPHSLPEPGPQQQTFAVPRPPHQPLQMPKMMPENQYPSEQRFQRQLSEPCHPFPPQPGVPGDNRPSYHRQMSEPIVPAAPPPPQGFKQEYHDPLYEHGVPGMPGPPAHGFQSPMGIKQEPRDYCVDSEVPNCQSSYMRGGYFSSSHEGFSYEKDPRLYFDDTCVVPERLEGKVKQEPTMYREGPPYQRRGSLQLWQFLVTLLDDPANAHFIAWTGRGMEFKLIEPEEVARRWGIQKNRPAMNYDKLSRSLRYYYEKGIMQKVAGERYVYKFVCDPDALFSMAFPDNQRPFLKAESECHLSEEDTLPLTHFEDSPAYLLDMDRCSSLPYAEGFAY
The target of the next experiment is HSF1 (Homo sapiens, UniProt Q00613 1-529). To be noted: protein: recombinant; tags: N-terminal GST; chain copies: 3; dsDNA, one strand shown. Put shortly: as §1
Chain of HSF1 (Q00613 whole entry): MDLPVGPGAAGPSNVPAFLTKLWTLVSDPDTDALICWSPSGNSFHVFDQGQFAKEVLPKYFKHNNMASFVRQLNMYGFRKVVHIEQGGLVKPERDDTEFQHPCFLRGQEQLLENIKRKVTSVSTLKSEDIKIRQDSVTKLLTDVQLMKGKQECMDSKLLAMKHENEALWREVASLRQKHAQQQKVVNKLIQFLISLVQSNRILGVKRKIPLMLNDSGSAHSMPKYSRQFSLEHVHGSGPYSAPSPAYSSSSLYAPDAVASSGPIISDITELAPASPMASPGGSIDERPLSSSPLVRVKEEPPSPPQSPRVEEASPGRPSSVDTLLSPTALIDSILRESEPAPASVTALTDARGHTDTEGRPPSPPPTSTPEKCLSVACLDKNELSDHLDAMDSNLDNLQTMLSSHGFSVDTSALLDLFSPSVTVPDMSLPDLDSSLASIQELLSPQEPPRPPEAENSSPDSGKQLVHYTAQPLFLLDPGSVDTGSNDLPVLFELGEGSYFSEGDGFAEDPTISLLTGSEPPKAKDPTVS
Another experiment deals with T2, SPIC (Homo sapiens, UniProt Q8N5J4 1-248).
T2 sequence: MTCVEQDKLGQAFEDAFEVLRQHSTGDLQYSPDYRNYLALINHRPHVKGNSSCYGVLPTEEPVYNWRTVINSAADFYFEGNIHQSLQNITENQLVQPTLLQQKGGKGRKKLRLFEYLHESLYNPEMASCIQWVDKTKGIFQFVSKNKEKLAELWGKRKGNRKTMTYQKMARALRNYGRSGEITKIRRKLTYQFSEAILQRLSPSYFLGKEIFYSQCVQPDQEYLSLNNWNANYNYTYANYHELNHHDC
The settings on record: protein: recombinant; tags: N-terminal GST; dsDNA, one strand shown. Summed up:
as §1

Another experiment has as its target ELF4 (Homo sapiens, UniProt Q99607 1-663). To be noted: protein: recombinant; tags: N-terminal GST; dsDNA, one strand shown. Summed up: as §1
Another experiment deals with T3, ELK4 (Homo sapiens, UniProt P28324-2 1-405).
T3 sequence: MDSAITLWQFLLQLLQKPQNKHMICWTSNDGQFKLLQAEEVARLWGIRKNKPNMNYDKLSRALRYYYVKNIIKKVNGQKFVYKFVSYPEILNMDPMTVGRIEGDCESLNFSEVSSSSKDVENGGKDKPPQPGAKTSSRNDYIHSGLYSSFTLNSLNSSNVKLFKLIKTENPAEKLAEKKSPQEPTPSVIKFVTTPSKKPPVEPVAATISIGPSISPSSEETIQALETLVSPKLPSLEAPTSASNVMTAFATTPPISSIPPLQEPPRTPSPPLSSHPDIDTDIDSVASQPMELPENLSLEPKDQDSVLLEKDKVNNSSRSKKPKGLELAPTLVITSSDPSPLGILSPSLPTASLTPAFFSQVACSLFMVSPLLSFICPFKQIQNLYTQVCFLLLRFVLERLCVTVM
To be noted: protein: recombinant; tags: N-terminal GST; dsDNA, one strand shown. Summed up:
as §1

Another experiment deals with T4, ETV2 (Homo sapiens, UniProt O00321 1-342).
T4 sequence: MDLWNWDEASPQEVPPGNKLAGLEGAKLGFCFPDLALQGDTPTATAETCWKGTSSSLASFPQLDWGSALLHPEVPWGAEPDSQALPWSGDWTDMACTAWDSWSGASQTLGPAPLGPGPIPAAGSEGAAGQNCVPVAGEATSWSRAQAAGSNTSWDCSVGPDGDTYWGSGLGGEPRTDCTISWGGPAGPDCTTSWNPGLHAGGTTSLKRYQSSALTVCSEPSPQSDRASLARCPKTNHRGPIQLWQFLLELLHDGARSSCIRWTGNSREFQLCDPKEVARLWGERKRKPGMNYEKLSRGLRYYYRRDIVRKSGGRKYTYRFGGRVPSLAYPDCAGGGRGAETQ
To be noted: protein: recombinant; tags: N-terminal GST; dsDNA, one strand shown. Put shortly:
as §1

The next experiment addresses T5, ELF3 (Homo sapiens, UniProt P78545 1-371).
T5 sequence: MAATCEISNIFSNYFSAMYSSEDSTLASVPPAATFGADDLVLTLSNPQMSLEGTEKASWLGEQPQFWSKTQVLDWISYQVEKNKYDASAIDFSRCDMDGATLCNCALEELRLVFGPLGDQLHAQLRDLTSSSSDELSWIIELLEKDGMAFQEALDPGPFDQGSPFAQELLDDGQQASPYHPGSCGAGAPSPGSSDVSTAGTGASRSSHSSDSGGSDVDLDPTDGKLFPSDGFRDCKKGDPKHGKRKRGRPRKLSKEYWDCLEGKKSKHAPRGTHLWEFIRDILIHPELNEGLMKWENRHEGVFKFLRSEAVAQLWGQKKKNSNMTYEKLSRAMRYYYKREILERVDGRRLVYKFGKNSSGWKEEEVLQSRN
The settings on record: protein: recombinant; tags: N-terminal GST; dsDNA, one strand shown. Summed up:
as §1

For another experiment, the target named is CRX (Homo sapiens, UniProt O43186 1-299). To be noted: protein: recombinant; tags: N-terminal GST; dsDNA, one strand shown. Put shortly: as §1
Chain of CRX (O43186 whole entry): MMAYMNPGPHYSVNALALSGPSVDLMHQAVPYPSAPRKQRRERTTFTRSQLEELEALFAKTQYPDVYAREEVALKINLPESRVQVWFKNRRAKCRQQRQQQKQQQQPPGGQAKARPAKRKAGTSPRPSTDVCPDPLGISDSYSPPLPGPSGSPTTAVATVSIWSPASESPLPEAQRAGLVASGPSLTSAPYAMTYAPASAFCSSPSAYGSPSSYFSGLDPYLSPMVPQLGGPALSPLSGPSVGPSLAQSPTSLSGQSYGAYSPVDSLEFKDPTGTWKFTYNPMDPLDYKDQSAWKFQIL
The target of another experiment is ETV1 (Homo sapiens, UniProt P50549 1-477). To be noted: protein: recombinant; tags: N-terminal GST; dsDNA, one strand shown. Put shortly: as §1
Chain of ETV1 (P50549 whole entry): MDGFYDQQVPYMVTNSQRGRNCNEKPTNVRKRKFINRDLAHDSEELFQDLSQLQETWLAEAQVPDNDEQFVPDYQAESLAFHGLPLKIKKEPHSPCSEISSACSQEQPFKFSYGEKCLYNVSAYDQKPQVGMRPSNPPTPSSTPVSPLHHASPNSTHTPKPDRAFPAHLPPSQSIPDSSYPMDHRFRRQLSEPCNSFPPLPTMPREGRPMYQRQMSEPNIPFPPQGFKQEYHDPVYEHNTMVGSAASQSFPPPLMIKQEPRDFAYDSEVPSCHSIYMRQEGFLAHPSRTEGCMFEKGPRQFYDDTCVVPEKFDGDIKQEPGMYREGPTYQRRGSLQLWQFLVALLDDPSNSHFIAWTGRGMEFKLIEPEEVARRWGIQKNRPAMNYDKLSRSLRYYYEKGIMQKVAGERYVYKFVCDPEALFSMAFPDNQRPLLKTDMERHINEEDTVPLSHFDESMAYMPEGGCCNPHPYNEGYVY
The next experiment concerns the target T6, ERF (Homo sapiens, UniProt P50548 1-548).
T6 sequence: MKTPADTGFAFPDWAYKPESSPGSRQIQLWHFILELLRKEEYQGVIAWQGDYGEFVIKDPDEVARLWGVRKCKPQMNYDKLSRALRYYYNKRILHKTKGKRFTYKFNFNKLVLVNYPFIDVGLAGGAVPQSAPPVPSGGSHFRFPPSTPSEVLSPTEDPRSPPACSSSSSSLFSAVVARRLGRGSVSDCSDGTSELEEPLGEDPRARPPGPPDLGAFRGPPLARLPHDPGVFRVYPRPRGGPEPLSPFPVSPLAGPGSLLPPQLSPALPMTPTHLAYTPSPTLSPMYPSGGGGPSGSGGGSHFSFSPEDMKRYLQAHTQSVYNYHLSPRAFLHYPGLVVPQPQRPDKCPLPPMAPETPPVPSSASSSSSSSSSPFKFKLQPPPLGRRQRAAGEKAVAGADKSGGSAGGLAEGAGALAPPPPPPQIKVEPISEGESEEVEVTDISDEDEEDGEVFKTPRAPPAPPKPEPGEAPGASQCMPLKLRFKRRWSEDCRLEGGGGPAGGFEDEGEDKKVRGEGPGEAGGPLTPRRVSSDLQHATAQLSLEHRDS
To be noted: protein: recombinant; tags: N-terminal GST; dsDNA, one strand shown. Summed up:
as §1

The target of another experiment is T7, ETV3L (Homo sapiens, UniProt Q6ZN32 1-361).
T7 sequence: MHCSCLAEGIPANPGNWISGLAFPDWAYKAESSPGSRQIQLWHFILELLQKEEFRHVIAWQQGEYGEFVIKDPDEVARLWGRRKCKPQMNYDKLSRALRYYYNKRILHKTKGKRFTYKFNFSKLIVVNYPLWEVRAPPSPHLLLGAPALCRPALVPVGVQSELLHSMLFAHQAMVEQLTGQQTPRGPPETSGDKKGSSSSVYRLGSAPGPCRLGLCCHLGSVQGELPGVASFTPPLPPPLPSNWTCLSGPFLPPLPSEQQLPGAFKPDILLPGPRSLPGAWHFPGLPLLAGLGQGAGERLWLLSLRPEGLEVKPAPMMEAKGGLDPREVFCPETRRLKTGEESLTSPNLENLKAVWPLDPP
To be noted: protein: recombinant; tags: N-terminal GST; dsDNA, one strand shown. Put shortly: as §1

The target in another experiment is T8, ETS2 (Homo sapiens, UniProt P15036 1-469).
T8 sequence: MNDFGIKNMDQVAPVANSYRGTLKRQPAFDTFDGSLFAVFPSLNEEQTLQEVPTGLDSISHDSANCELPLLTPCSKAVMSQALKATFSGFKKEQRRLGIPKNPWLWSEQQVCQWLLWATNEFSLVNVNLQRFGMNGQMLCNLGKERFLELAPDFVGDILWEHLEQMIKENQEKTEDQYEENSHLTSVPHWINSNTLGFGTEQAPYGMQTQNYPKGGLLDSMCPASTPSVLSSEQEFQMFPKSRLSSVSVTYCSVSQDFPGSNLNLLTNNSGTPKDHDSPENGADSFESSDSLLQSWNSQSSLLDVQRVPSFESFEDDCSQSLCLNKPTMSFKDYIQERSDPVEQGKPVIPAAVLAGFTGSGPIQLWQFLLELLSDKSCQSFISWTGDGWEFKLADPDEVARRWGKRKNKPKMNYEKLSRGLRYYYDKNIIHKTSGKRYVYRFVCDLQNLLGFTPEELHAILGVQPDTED
The settings on record: protein: recombinant; tags: N-terminal GST; dsDNA, one strand shown. Put shortly:
as §1

For a further experiment, the target named is T9, SPDEF (Homo sapiens, UniProt O95238 1-335).
T9 sequence: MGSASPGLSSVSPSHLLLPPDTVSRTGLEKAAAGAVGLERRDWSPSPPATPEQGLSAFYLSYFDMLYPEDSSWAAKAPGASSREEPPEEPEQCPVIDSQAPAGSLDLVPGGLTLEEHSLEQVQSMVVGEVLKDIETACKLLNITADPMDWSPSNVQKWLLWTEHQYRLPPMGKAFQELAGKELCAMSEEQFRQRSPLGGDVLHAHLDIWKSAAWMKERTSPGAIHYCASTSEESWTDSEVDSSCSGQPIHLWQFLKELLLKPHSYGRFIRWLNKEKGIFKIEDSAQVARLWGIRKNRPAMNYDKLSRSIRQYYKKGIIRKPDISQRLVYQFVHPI
To be noted: protein: recombinant; tags: N-terminal GST; dsDNA, one strand shown. Put shortly:
as §1

For another experiment, the target named is T10, ETV7 (Homo sapiens, UniProt Q9Y603 1-341).
T10 sequence: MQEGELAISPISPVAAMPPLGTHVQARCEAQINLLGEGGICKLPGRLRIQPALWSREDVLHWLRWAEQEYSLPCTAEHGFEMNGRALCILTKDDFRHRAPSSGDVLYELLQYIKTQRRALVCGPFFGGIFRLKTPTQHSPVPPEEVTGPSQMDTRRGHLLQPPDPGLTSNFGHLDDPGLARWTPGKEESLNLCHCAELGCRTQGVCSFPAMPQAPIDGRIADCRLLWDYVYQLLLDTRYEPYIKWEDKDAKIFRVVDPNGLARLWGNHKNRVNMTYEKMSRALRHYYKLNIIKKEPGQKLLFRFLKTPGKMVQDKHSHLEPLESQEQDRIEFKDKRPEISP
To be noted: protein: recombinant; tags: N-terminal GST; dsDNA, one strand shown. Put shortly:
as §1

The target of the next experiment is T11, ELF5 (Homo sapiens, UniProt Q9UKW6-2 1-255).
T11 sequence: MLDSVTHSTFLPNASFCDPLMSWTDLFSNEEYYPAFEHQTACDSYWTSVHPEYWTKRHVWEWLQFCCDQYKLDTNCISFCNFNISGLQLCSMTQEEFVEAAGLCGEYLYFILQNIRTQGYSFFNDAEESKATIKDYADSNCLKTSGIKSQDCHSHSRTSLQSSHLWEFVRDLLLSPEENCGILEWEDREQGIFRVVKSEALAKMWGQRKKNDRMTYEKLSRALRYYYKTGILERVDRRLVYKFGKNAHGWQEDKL
To be noted: protein: recombinant; tags: N-terminal GST; dsDNA, one strand shown. Put shortly: as §1

In the next experiment the target is T12, ETV3 (Homo sapiens, UniProt P41162-2 1-143).
T12 sequence: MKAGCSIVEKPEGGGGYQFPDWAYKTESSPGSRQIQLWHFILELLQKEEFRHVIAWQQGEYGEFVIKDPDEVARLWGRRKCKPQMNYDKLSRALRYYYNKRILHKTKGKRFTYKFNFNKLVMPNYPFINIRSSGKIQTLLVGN
The settings on record: protein: recombinant; tags: N-terminal GST; dsDNA, one strand shown. Put shortly: as §1

A further experiment addresses ETV6 (Homo sapiens, UniProt P41212 1-452). To be noted: protein: recombinant; tags: N-terminal GST; dsDNA, one strand shown. Put shortly:
as §1

Chain of ELF4 (Q99607 whole entry): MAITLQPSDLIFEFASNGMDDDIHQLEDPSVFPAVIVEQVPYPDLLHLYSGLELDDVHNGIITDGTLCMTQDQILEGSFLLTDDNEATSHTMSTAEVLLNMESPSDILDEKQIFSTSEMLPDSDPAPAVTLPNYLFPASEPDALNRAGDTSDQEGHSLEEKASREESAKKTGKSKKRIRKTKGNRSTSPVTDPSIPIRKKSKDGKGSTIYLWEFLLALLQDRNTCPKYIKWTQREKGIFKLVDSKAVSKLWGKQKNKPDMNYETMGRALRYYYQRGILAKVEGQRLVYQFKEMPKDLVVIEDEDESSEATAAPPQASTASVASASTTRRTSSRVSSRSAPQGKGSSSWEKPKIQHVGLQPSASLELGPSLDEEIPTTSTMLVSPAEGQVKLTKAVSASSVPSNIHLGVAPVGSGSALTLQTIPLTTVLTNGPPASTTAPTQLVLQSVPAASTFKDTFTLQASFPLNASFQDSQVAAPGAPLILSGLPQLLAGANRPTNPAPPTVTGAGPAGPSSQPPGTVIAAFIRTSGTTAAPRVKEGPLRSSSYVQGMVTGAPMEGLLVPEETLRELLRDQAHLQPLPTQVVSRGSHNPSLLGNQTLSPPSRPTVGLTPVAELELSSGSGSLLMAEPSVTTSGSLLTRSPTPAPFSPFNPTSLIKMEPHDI
Chain of ETV6 (P41212 whole entry): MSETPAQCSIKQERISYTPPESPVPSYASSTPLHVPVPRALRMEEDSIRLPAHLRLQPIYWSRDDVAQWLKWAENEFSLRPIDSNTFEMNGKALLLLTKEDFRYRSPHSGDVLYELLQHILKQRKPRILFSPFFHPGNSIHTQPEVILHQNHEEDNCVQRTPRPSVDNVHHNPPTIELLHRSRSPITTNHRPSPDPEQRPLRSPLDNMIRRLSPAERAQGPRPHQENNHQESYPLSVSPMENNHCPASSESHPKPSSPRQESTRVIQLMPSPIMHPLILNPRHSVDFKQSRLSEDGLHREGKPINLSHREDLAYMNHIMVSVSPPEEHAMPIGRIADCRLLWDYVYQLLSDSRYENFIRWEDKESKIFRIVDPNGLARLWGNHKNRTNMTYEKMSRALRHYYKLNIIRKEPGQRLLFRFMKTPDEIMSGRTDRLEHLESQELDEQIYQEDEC

Consider TATGAA, for which the binding signal with FEV was 1.14 fold enrichment (6-mer frequency, TF over GST control); with ETV5, 1.12 fold enrichment (6-mer frequency, TF over GST control); with HSF1, 1.21 fold enrichment (6-mer frequency, TF over GST control); in the experiment with SPIC, 1.4 fold enrichment (6-mer frequency, TF over GST control); in the experiment with ELF4, 1.26 fold enrichment (6-mer frequency, TF over GST control); in the experiment with ELK4, 1.13 fold enrichment (6-mer frequency, TF over GST control). Also, the binding signal was 1.17 fold enrichment (6-mer frequency, TF over GST control) with ETV2; 1.29 fold enrichment (6-mer frequency, TF over GST control) with ELF3; 1.25 fold enrichment (6-mer frequency, TF over GST control) with CRX; 1.14 fold enrichment (6-mer frequency, TF over GST control) with ETV1; 1.21 fold enrichment (6-mer frequency, TF over GST control) in the experiment with ERF; 1.21 fold enrichment (6-mer frequency, TF over GST control) with ETV3L. In addition, the binding signal with ETS2 is 1.27 fold enrichment (6-mer frequency, TF over GST control); in the experiment with SPDEF it was 1.16 fold enrichment (6-mer frequency, TF over GST control); in the experiment with ETV7 it was 1.2 fold enrichment (6-mer frequency, TF over GST control); with ELF5 it was 1.07 fold enrichment (6-mer frequency, TF over GST control); with ETV3, 1.17 fold enrichment (6-mer frequency, TF over GST control); in the experiment with ETV6 it was 1.13 fold enrichment (6-mer frequency, TF over GST control).
